Screening results: PubChem BioAssay, National Center for Advancing Translational Sciences (NCATS)
TRPV1 PAM = HTS Assay for Compounds that Act as Potentiators of the Vanilloid Receptor 1. TRPV1-expressing cells, Fluo-8 calcium influx, capsaicin EC20 potentiation. potentiation, % at 8.33 µM. 320,000 tested, 0.02% active; in the data active = potentiation above about 80%; inconclusive = between about 30% and that limit; also: 0% is about no effect
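TRPV1-expressing cells were cultured overnight at 35.5C and loaded with Fluo-8 calcium dye for 40 to 90 min at room temperature. After a 10 s baseline, compound was added and calcium influx was read kinetically for 3 min (ex 480/em 520 nm).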
ClpP mod = qHTS Assay for Activators of ClpP. Potency, µM (doses to about 57.5 µM), for the others: at the highest dose activity change, negative = active. AID 651965, 2013. purified B. subtilis ClpP, FRET peptide cleavage, 20 min. ATP-dependent Clp protease proteolytic subunit (Bacillus subtilis (strain 168)), P80244. 340,000 tested, 1.9% active; active = well fitted falling curve with a large enough effect; inconclusive = small, poorly fitted or top-dose-only effect; inactive = no such curve, though single readings can be large or run the other way; also: potency is read from the fitted curve at half-maximal effect; the source files actives as falling curves though it sought activators and does not explain the sign; nearly all actives have a fitted effect of over 65% in size
Target sequence (P80244 whole entry, looked up): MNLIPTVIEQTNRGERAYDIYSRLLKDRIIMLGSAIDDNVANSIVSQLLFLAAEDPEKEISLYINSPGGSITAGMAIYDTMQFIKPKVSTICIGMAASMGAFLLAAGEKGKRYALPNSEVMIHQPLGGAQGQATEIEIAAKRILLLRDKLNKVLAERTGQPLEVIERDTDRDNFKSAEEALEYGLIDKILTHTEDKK
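ClpP 10 microg/mL final, pH 8 Tris/KCl buffer with BSA, glycerol, Tween-20; compound pinned in; FRET-FV substrate; RT 20 min; Ex320/Em430; ΔFRET vs ADEP 5.8 microM, DMSO, no enzyme.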
p53 reactivator = qHTS assay for re-activators of p53 using a Luc reporter; H1299 p53-A138V BP100-luciferase reporter, luminescence, 24 h; Potency, µM (highest dose often 92.2 µM), without a hit: at the top dose activity change, positive = activation, actives largely listed as activators; 320,000 tested, 0.063% active; AID 504706, 2011; active = well fitted activation curve with a large enough effect; inconclusive = small, poorly fitted or top-dose-only effect; inactive = no such curve, though single readings can be large or run the other way; also: potency is read from the fitted curve at half-maximal effect; % of control where 0% means no effect; nearly all actives have a fitted effect of over 45% in size
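H1299 (p53-null), stable ts p53-A138V + BP100-Luc; 1000 cells/well, Opti-MEM/10% FBS; cpd 4 pt, 1:5; 24 h, 37 deg C, 5% CO2; detection reagent 10 min RT; luminescence.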
KCNH2 3.1 block = qHTS for Inhibitors of KCHN2 3.1: Mutant qHTS | Potassium voltage-gated channel subfamily H member 2, brain isoform KCNH2 3.1 (human) | U2OS KCNH2 3.1, thallium flux FluxOr; active compounds read low | activity change, % (tested at about 1.8 µM) | 340,000 tested, 0.95% active | AID 720553, 2013;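 active = maximum activity change below -70%; inconclusive = maximum activity change from -70% to -50%; inactive = maximum activity change above -50%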;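 also: thallium influx rate constant from kinetic fluorescence after stimulation buffer; % is scaled to controls: 0 for no effect and ±100 for the full control effect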
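Thallium flux via FluxOr fluorescence (Red40 quencher, 45 min loading) in U2OS cells virally expressing the KCNH2 3.1 isoform (1.77 x 10^8 /mL virus, overnight at 37 C). Rate constants from 2-min kinetic reads post-stimulation, normalised to positive and negative controls.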
hERG WT inh = qHTS for Inhibitors of KCHN2 3.1: Wildtype qHTS; Voltage-gated inwardly rectifying potassium channel KCNH2 (Homo sapiens), Q12809; U2OS, BacMam KCNH2, thallium flux FluxOr; active compounds read low; activity change, % at 1.84 µM; 340,000 tested, 0.37% active;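 active = maximum activity change below -70%; inconclusive = maximum activity change between -70% and -50%; inactive = maximum activity change above -50%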; also: % is scaled to controls: 0 for no effect and ±100 for the full control effect
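U2OS cells were transduced with wild-type KCNH2 virus (2.03 x 10^8 / mL) for 4 h at room temperature, then cultured overnight at 37 C. Thallium flux was read with FluxOr dye. Rate constants were normalized to DMSO controls.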
TRPV1 agonist = HTS Assay for Compounds that Act as Agonists of the Vanilloid Receptor 1 | AID 540275, 2011 | activation, % at 8.33 µM | 320,000 tested, 0.19% active | TRPV1-expressing cells, Fluo-8 calcium influx, agonist mode; in the data active = activation above about 80%; inconclusive = between about 30% and that limit; also: 0% is about no effect
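Fluo-8 calcium influx in TRPV1-expressing cells, kinetic read (ex 480/em 520 nm). Compound added and read 3 min for agonist activity, followed by capsaicin at EC20 final and 2 min further read for enhancement.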
The depositor's hits bear a star; u = inconclusive; x = no result given. This is a sample that favours compounds with a hit; in the whole collection about 2.6% have one here.

SMILES	TRPV1 PAM	ClpP mod	p53 reactivator	KCNH2 3.1 block	hERG WT inh	TRPV1 agonist
O=C(CSC1=Nc2ccccc2C2=NC(c3ccccc3)C(=O)N12)NC1CCCCC1 (stereo not drawn)	-2	11µM*	3%	-6	8	-3
S=c1nc(-c2ccccc2)[nH]c2ccc(Br)cc12	2	0%	6%	0	-73*	1
CC1=Nc2ccccc2/C1=C/c1ccc(N(C)C)cc1	x	-8%	x	x	x	x
Cc1ccn(C(=O)c2cc3c(C)nn(-c4ccccc4)c3s2)n1	-7	3.5µM*	4%	31	14	-1
CCOC(=O)C(Cc1ccccc1)C(=O)Nc1ccc(N(CC)CC)cc1 (stereo not drawn)	-1	-1%	-3%	-13	-9	1
CC(=O)Nc1ccc(Nc2ncnc3c2cnn3-c2ccc(C)cc2C)cc1	-17	-4%	-4%	0	-12	87*
CC(=O)Nc1ccc(N2C(=O)c3ccc(S(=O)(=O)c4ccc(C(=O)O)cc4)cc3C2=O)cc1	20	1%	-5%	22	-168*	0
COc1ccc(CCN(C)CC(O)COC(c2ccc(F)cc2)c2ccc(F)cc2)cc1OC (stereo not drawn)	-4	1%	-7%	-112*	-144*	3
COc1cccc(Cn2c(N)c(C#N)c3nc4ccccc4nc32)c1OC	-6	13µM*	-3%	24	-1	-6
CCc1ccc(S(=O)(=O)NCCc2csc3nc(-c4ccccc4)nn23)s1	x	-2%	x	x	x	x
COc1ccccc1CNC(=O)C(=O)NCC(c1ccco1)S(=O)(=O)c1cccs1 (stereo not drawn)	x	0%	x	x	x	x
N#Cc1ccc(S(=O)(=O)NCC(=O)OCC(=O)N2CCCC2=O)cc1	u	14µM*	0%	3	5	1
CCCCc1c(C)nc2c(OC)cccc2c1SCCC(=O)O	2	32µM*	-11%	-6	-1	-1
Cc1cc(C)cc(NC(=O)Cn2c(-c3ccccc3Cl)nc3ccccc32)c1	-2	28µM*	22%	-14	-9	-2
CCOc1ccc2[nH]c3c(N4CCN(c5ccccn5)CC4)ncnc3c2c1	-18	28µM*	-31%	-34	5	-1
Cc1ncc(CO)c(/C=N/NC(=O)c2ccc(O)cc2)c1O	16	u	14%	2	4	3
CCOc1cc(C(=O)Nc2cc3c(cc2N2CCCC2)n(C)c(=O)c(=O)n3C)cc(OCC)c1OCC	x	4%	x	x	x	x
O=c1[nH]c(CN2CCN(C/C=C/c3ccccc3)CC2)nc2cc(Cl)ccc12	-5	0%	2%	-99*	-110*	0
CC(C)COc1ccc(C(=O)Nc2ccc([N+](=O)[O-])cc2)cc1	-7	1%	19%	-12	6	u
O=C(c1ccccc1Cl)N(Cc1ccc(Br)cc1)N1C(=O)CCCC1=O	24	2%	-3%	0	5	18
Cc1cc(S(=O)(=O)N2CCC(NC(=O)C34CC5CC(CC(C5)C3)C4)CC2)ccc1-n1cnnn1	-12	1%	-3%	-89*	11	81*
CCc1cc2c(=O)c(-c3cnn(-c4ccccc4)c3)coc2c(CN2CCOCC2)c1O	2	u	2%	0	13	-2
O/N=C(/CBr)c1ccc2ccccc2c1	x	-21%	x	x	x	x
Nc1ccc(-n2c(N)c(C(=O)NCc3ccc4c(c3)OCO4)c3nc4ccccc4nc32)cc1	x	-16%	x	-18	-10	x
c1ccc(-c2nc3ccccc3o2)nc1	-2	13µM*	28%	-6	3	1
SMILES	TRPV1 PAM	ClpP mod	p53 reactivator	KCNH2 3.1 block	hERG WT inh	TRPV1 agonist
COc1ccc(C(c2nnnn2CC2CCCO2)N2CCC(C(N)=O)CC2)cc1 (stereo not drawn)	2	28µM*	-4%	-8	1	-5
OC(COc1ccccc1)CN1CCCCC1 (stereo not drawn)	x	32µM*	x	x	14	x
CCN(CC)c1ccc(/C=N/NC(=O)OC(C)(C)C)cc1	-1	x	26%	13	7	10
Cc1cccc(N2CCN(c3ncnc4onc(C)c34)CC2C)c1 (stereo not drawn)	x	2%	x	x	x	x
COc1ccc2[nH]c(CN3CCC(n4nccc4NC(=O)C4CC4)CC3)c(C)c2c1	15	u	11%	-76*	u	1
NNC(=O)CN1C(c2cccc(Cl)c2)=Nc2ccc(Br)cc2C1c1ccccc1 (stereo not drawn)	1	-6%	-2%	-13	-2	0
CCCCNc1c(-c2ccc(SC(C)CC)cc2)nc2ccccn12 (stereo not drawn)	6	4%	u	u	-16	u
Fc1ccc(-n2cc(-c3ccccc3)c3c(NC4CCCCC4)ncnc32)cc1	x	-7%	x	x	x	x
CC(C)C[C@H]1CN(CCCC[C@H]2CNC(=O)C(=O)N2CC2CCCCC2)C(=O)C(=O)N1CC1CCCCC1	x	2%	x	x	x	x
CCOC(=O)/C(C#N)=C\c1ccc(N2CCN(C/C=C/c3ccccc3)CC2)cc1	1	1%	28%	-83*	-10	19
N#Cc1ccc(NC(=O)CN2CCN(c3ccccn3)CC2)cc1	-3	-2%	0%	-76*	40	1
O=C1c2cccc3cccc(c23)C(=O)N1c1cccnc1	4	16µM*	4%	-8	-1	-3
CCN(C[C@H]1N[C@@](C)(C(=O)OC)[C@H]2C(=O)N(C)C(=O)[C@@H]12)C(=O)c1ccc(C)cc1	x	1%	6%	-32	4	x
COc1ccc(CCNC(=O)CSCc2ccc([N+](=O)[O-])cc2)cc1OC	-23	0%	3%	-206*	-129*	-2
O=C(NC(=S)Nc1ccc(CN2CCCCC2)cc1)c1cc2ccccc2o1	-12	2%	4%	-94*	26	13
COc1ccccc1C(=O)Nc1c(C(=O)N(CCN(C)C)Cc2ccco2)oc2ccccc12	17	-6%	-10%	-15	-37	3
COC(=O)c1cc2sccc2n1CC(=O)Nc1ccc(OC)c(OC)c1	x	-8%	x	x	x	x
Cc1ccc(C)c(NC(=O)CSc2cn(CC(=O)N3CCCC3)c3ccccc23)c1	x	-2%	x	x	x	x
Cc1ccccc1C(=O)n1nc(-c2ccco2)nc1NCc1ccc(Cl)cc1	x	0%	x	x	x	x
O=C(CC1N=C2c3ccccc3N=C(SCc3cccc(F)c3)N2C1=O)NCc1ccc2c(c1)OCO2 (stereo not drawn)	x	-12%	x	x	x	x
O=C(OCC(=O)N1CCCCC1)c1n[nH]c(=O)c2ccccc12	6	x	4%	-15	-7	2
COc1cc(-c2nnc(SCC(=O)/C(C#N)=C(\C)N)o2)cc(OC)c1OC	-2	14µM*	2%	5	3	1
COc1ccc(NC(=O)NNC(=O)c2cc3ccccc3cc2O)cc1	9	-3%	8%	7	2	2
